Here are results for 40 compounds from PubChem BioAssay (NCATS).

Records with an inconclusive call do not appear. Calls of active or inactive are those of the source. The call rests on the fitted dose curve; in most records, active means well fitted inhibition curve with a large enough effect; inconclusive means small, poorly fitted or top-dose-only effect; inactive means flat fitted curve, though single readings scatter.

Calcium and integrin-binding protein 1 (Homo sapiens), sequence (Q99828 whole entry, looked up): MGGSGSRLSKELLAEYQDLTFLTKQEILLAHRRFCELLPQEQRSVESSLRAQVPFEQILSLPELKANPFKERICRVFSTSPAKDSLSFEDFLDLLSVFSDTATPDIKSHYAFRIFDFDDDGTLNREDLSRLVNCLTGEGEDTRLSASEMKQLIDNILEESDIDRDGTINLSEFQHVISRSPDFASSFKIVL

The experiment addresses Calcium and integrin-binding protein 1 (Homo sapiens) (UniProt Q99828). Nature of the experiment: Primary qHTS for Identification of Calcium Integrin Binding Protein 1 (CIB1) Competitor (AID 1508620).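 Further: GST tagged CIB1 binding a fluorescein labelled alphaIIb integrin peptide tracer; top concentration of the series differs between compounds.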 To be noted: CIB1-GST / FITC-alphaIIb peptide fluorescence polarization; series mostly up to 57.7 µM. The text has this: Assay Provider: Ulhas P. Naik, PhD Sidney Kimmel Medical College Thomas Jefferson University, Philadelphia, PA Primary function of platelets is to maintain hemostasis. At the site of vascular injury, platelets adhere to adhesive proteins such as collagen and von Willebrand factor. Adherent platelets are activated and generate soluble platelet agonists such as thrombin, ADP and thromboxane A2. Following exposure of circulating platelets to these agonists, results in platelet shape change, granule secretion and activation of platelet integrin alphaIIb-beta3. Ligand binding to activated integrin alphaIIb-beta3 triggers outside-in signaling, leading to platelet aggregation, stabilization of platelet plug, and clot retraction. Upon atherosclerotic plaque rupture also causes platelet plug formation, which underlies a number of cardiovascular diseases such as myocardial infraction and stroke. A number of anti-platelet drugs such as aspirin, clopidogrel, prasugrel, vorapaxar, and eptifibatide are currently available to prevent the thrombotic complications. However, these anti-platelet agents have several limitations including inherent variability in individual responses, developing resistance, and serious bleeding side effects. For these reasons they are not suitable for long-term protection. Based on the experiences with current anti-platelet drugs, it appears that the most useful therapeutic approach is to intersect the secondary responses such as integrin outside-in signaling or recruitment of platelets by TxA2 and secreted ADP. Compounds, which can largely preserve the primary hemostatic function of platelets but inhibit secondary response will be most desired therapeutic agents for treatment of cardiovascular disease. CIB1 is a calcium integrin binding protein, which specifically interact with the alphaIIb subunit of integrin alphaIIb-beta3. Binding of CIB1 to alphaIIb regulates the outside-in signaling in platelets, which is needed for thrombus stabilization and thrombus growth. […] Therefore, we propose that discovery of a small molecule that can prevent the association of CIB1 and alphaIIb-beta3 will be a potential anti-platelet agent that can block the thrombus formation without undue effect on hemostasis. Reference: [1] Naik MU, Nigam A, Manrai P, et al. CIB1 deficiency results in impaired thrombosis: the potential role of CIB1 in outside-in signaling through integrin alpha IIb beta 3. J Thromb Haemost.
PROTOCOL TABLES SEQUENCE No. (1, 2, 3, etc.); […] (e.g., Cells, Incubation, Reagent, etc.); VALUE and DESCRIPTION. 1; Reagent; 3 uL; Protein or buffer (4/3x) 2; Compound; 46 nL; Control inhibitor / compound library 3; Time; 15 min; Room temperature incubation 4; Reagent; 1 uL; Fluorescent labeled peptide (4x) 5; Time; 1000 rpm; Centrifuge 6; Time; 15 min; Room temperature incubation 7; Detection; Ex 480/ Em 540; ViewLux Fluorescence Read NOTES (numbers refer to sequence above) 1; Protein Mixture: C1B1-GST (final concentrations of 1 uM). […] 3; Room temperature incubation. 4; Fluorescent Labeled Peptide: FITC-aIIb (final concentration of 100 nM). Sequence of alphaIIb peptide: Acetyl-[…]-FITC (purity is 95.83%). 5; Centrifuge 1000 rpm (164 g) for 15 seconds. 6; Room temperature incubation. 7; ViewLux Fluorescent Polization Read: excitation = 480(20) / emission = 540(25) S and P; FITC Dichroic mirror.
On the technique in general: qHTS replaces the single test concentration by a dilution series.
As to `CC(C)c1ccc(Cn2ccc3c4c(N)nc(NC5CC5)nc4ccc32)cc1`, the outcome was inactive.
Regarding `CNC(=O)c1ccc(N2C(=S)N(c3cnc(C#N)c(C(F)(F)F)c3)C(=O)C23CCC3)cc1F`, the outcome was inactive.
`CC1(C)CCC(c2ccc(Cl)cc2)=C(CN2CCN(c3ccc(C(=O)NS(=O)(=O)c4ccc(N[C@H](CCN5CCOCC5)CSc5ccccc5)c(S(=O)(=O)C(F)(F)F)c4)cc3)CC2)C1`: the outcome was inactive.
As to `CC[C@@H]1C(=O)N(C)c2cnc(Nc3ccc(C(=O)NC4CCC(N5CCN(CC6CC6)CC5)CC4)cc3OC)nc2N1C(C)C` (stereo not given in full), the outcome was inactive.
As for `COc1cccc2nc(-c3cccs3)nc(NN3C(=O)C=C(C)C3=O)c12`, the entry is “inactive”; as for `Cn1c2cc(S(C)=O)sc2c2cnn(Cc3cccc(N)c3)c(=O)c21` (stereo not given), “inactive”.
As for `CC1(O)CC(c2nc(-c3ccc4ccc(-c5ccccc5)nc4c3)c3c(N)nccn23)C1` (stereo not given), the entry is “inactive”; as for `CCCCCN(CCC12CC3CC(CC(C3)C1)C2)C(=O)NCCCc1ccncc1`, “inactive”; as for `Cn1c(CNc2ccc(C(=N)N)cc2)nc2cc(C(=O)N(CCC(=O)O)c3ccccn3)ccc21`, “inactive”.
As for `COc1ccc2c(c1)CC[C@@H](CN(C)CC(=O)O)[C@H]2c1ccccc1`, the entry is “inactive”; as for `COc1ccc(F)c(F)c1C(=O)c1cnc(NC2CCN(S(C)(=O)=O)CC2)nc1N`, “inactive”.
As for `CCCNC(=O)Nc1ccc(Oc2ncnc3cc(OC)c(OC)cc23)cc1Cl`, the outcome was inactive.
As for `c1nc2nc(Nc3ccc(N4CCOCC4)cc3)nc(NC3CCCCC3)c2[nH]1`, the entry is “inactive”; as for `Cc1nc(Nc2n[nH]c3c2CN(C(=O)N[C@H](CN(C)C)c2ccccc2)C3(C)C)c2sccc2n1`, “inactive”; as for `Cc1cccc(C=NNc2cc(N3CCOCC3)nc(OCCc3ccccn3)n2)c1`, “inactive”.
On to `Nc1nccc(Oc2ccc(NC(=O)c3c[nH]cc(-c4ccc(F)cc4)c3=O)cc2F)c1Cl`, for which the outcome was inactive.
`CN1CCC(CNc2ccc3ncc(-c4cccc(OC(F)(F)F)c4)n3n2)CC1`: the outcome was inactive.
As for `Cc1[nH]c2ccccc2c1CCNCc1ccc(C=CC(=O)NO)cc1`, the entry is “inactive”; as for `COc1cccc2c(NCc3ccccc3)nc(-n3c(N)nc4ccccc43)nc12`, “inactive”; as for `Nc1nc(Nc2ccc(S(N)(=O)=O)cc2)nn1C(=O)c1c(F)cccc1F`, “inactive”.
For the compound `CC(C)CC(=O)Nc1n[nH]c2c1CN(C(=O)C1CCN(C)CC1)C2(C)C`, the result was inactive.
With `Cc1ccc(C(=O)Nc2cccc(C(F)(F)F)c2)cc1-c1ccc2nc(NCCN3CCOCC3)ncc2c1`, the result was inactive.
Regarding `Cc1ccc(C(=O)Nc2ccc(CN3CCN(C)CC3)c(C(F)(F)F)c2)cc1C#Cc1cnc2cccnn12`, the outcome was inactive.
As for `CCOc1ccccc1OCCNC(C)Cc1ccc(OC)c(S(N)(=O)=O)c1` (stereo not given), the entry is “inactive”; as for `CC(C)=CCCC(C)=CCCC(C)=CCSc1ccccc1C(=O)O`, “inactive”; as for `CCN(CC)CCNC(=O)c1ccc2nc(-c3ccccc3)c(-c3ccc(CN4CCC(n5c(=O)[nH]c6ccccc65)CC4)cc3)nc2c1`, “inactive”.
Take `CCc1cc2c(cc1N1CCC(N3CCOCC3)CC1)C(C)(C)c1[nH]c3cc(C#N)ccc3c1C2=O`: the outcome was inactive.
Take `O=C(Nc1cn[nH]c1-c1nc2ccc(CN3CCOCC3)cc2[nH]1)NC1CC1`: the outcome was inactive.
As for `Nc1ccn([C@@H]2CS[C@H](CO)O2)c(=O)n1`, the entry is “inactive”; as for `O=C(c1cncc(Br)c1)N1CCC(N2CCCC2)CC1`, “inactive”; as for `CCN1CCN(CC(=O)Nc2ccc(-c3cccc4c(=O)cc(N5CCOCC5)oc34)c3sc4ccccc4c23)CC1`, “inactive”.
As for `OCCCNc1cc(-c2ccnc(Nc3cccc(Cl)c3)n2)ccn1`, the entry is “inactive”; as for `CC1(C)CC(=O)c2c(C(F)(F)F)nn(-c3ccc(C(N)=O)c(NC4CCC(OC(=O)CN)CC4)c3)c2C1` (stereo not given), “inactive”.
Take `O=c1[nH]c(=O)n(C2CCCO2)cc1F` (stereo not given): the result was inactive.
Take `Nc1ccccc1NC(=O)c1ccc(CNC(=O)OCc2cccnc2)cc1`: the outcome was inactive.
As for `Cc1cc(Nc2cc(N3CCN(C)CC3)nc(C=Cc3ccccc3)n2)n[nH]1`, the entry is “inactive”; as for `CC(=O)Nc1nc(C)c(-c2ccc(Cl)c(S(=O)(=O)NCCO)c2)s1`, “inactive”; as for `O=C1CCC[C@@H]2[C@H]3CCC[N+]4([O-])CCC[C@@H](CN12)[C@@H]34` (stereo not given in full), “inactive”.
As for `Cn1c2ccccc2c2c3c(c4c5ccccc5n(CCC#N)c4c21)CNC3=O`, the entry is “inactive”; as for `Nc1ncnc2c1c(-c1cnc3[nH]ccc3c1)nn2C1CCCC1`, “inactive”.
